Screening data as filed in PubChem.
TRHR enhancer-1 – allosteric enhancers of human TRH receptor. enhancement, % at 2 µM. TRHR cells, fluo-8 calcium fluorescence, EC20 TRH enhancement. actives 0.66% (n = 360,000). P34981. AID 493056; in the data active = enhancement above about 30%; note: 0% is about no effect
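Enhancer read-out: after compound pinning and an initial kinetic agonist-mode read, an EC20 of TRH (10 nM final) was injected and fluo-8 calcium signal (Ex 480/Em 530) followed at 1 s/cycle for 100 cycles in TRHR-expressing cells.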
D1 PAM – enhances dopamine response at the human D1 receptor; AID 504651; HEK293 TREx D1 cells, calcium flux, dopamine EC20 potentiation; potentiation, % at 10 µM; actives 0.036% (n = 360,000); in the data active = potentiation above about 30%; note: 0% is about no effect
Target sequence (P21728 whole entry, looked up): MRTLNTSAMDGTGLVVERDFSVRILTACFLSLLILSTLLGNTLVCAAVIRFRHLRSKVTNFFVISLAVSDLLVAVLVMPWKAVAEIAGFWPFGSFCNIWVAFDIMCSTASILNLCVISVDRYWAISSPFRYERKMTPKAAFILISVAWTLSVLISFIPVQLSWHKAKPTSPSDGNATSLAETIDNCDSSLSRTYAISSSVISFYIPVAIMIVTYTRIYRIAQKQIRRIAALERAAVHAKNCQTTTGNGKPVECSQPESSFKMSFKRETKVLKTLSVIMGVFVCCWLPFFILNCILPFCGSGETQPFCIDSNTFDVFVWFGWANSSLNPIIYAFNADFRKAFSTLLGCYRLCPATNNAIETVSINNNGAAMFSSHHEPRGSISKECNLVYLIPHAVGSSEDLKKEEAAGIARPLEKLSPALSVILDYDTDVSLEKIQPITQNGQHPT
D1 antagonist – antagonists of human D1 dopamine receptor; P21728; HEK293 TREx D1 cells, calcium flux, dopamine EC80; stronger effect = lower value; activity change, negative = inhibition, % at 10 µM; actives 3.2% (n = 360,000); AID 504652; in the data active = activity change below about -30%; note: % is set by controls: 0 for no effect and ±100 for the full control effect
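Calcium flux readout: force-coupled, inducible Hek293 Trex D1 line, cells induced overnight at 30 C with tetracycline, dye-loaded 30–90 min at RT. Antagonism scored against EC80 dopamine challenge given 180 s after compound.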
D1 agonist – human D1 receptor agonism | P21728 | HEK293 T-REx D1 cells, calcium flux, agonist mode | activation, % at 2 µM | actives 1% (n = 360,000) | AID 504660; in the data active = activation above about 30%; note: 0% is about no effect
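Inducible HEK293 T-REx D1 cells, force-coupled to calcium signalling, were plated at 4000 cells/well with tetracycline and held overnight at 30 C. After no-wash calcium dye loading, compound-evoked calcium rise over 180 s flagged agonists.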
TRHR agonist-1 – activates the human TRH receptor. TRHR cells, calcium flux fluo-8, FDSS agonist mode. activation, % at 2 µM. actives 0.18% (n = 360,000). AID 493084; in the data active = activation above about 30%; note: 0% is about no effect
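In this calcium-flux screen, cells bearing human TRHR are dye-loaded with fluo-8, baselined for 10 cycles, then exposed to library compounds; positive kinetic calcium responses during the agonist phase mark hits, with TRH as control.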
TRHR enhancer-2 – human TRH receptor allosteric enhancement confirmation; shares compounds with TRHR enhancer-1; TRH receptor cell assay, enhancer confirmation qHTS; activity change, negative = inhibition, % at 46.1 µM; 970 tested, under 10 active; AID 493076;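 note: compound effect scored on response to added TRH at EC20 of 10 nM; 0% is about no effect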
TRHR agonist-2 – confirmation of human TRH receptor agonists. shares compounds with TRHR enhancer-1. TRHR-expressing cells, agonist activation read-out. actives 8% (n = 970). Potency, µM (titrated, usually from 46.1 µM), without a hit: top-dose activation, usual class: activators; note: potency is the fitted concentration of half-maximal effect; 0% is about no effect; nearly all actives have a fitted effect of over 75% in size
* = called active by the depositor; ? = inconclusive; . = no result shown. Rows were chosen to be rich in hits. Some 4.7% of all compounds tested hit in one or more screens of this group. Unless noted, calls come from the whole dose curve; as a rule, active = well fitted curve in the direction sought with a large enough effect; inconclusive = small, poorly fitted or top-dose-only effect, or another doubt; inactive = no such curve, though single readings can be large; an effect the other way counts as inactive or inconclusive.

SMILES | TRHR enhancer-1 | D1 PAM | D1 antagonist | D1 agonist | TRHR agonist-1 | TRHR enhancer-2 | TRHR agonist-2
COc1ccc2c(C)c(C(=O)N3CCN(Cc4ccccc4)CC3)oc2c1 | 70* | 0 | -4 | 2 | 0 | ? | 0%
CC(CC12CC3CC(CC(C3)C1)C2)NCc1ccccc1O (centres undefined) | 7 | -13 | -1 | 16 | 1 | . | .
N#CCCn1cc(CNC2CCC(O)CC2)c2ccccc21 (centres undefined) | 45* | 1 | 6 | -1 | -2 | ? | -1%
O=c1c(S(=O)(=O)c2ccccc2)cn(Cc2ccc(F)cc2)c2cc(N3CCCC3)c(F)cc12 | 77* | -4 | 9 | -2 | 0 | -8 | -1%
CCOc1ccccc1C(=O)N1CCC(c2nc3ccccc3o2)CC1 | 1 | 1 | 3 | 2 | 0 | . | .
Cc1ccccc1OCC(O)CN1CCN(c2ccc(Cl)cc2)CC1 (centres undefined) | 51* | -12 | -26 | 5 | 1 | 4 | 0%
O=C(/C=C/c1cn(CC(O)CN2CCCCC2)c2ccccc12)c1cccs1 (centres undefined) | 7 | -7 | 0 | 46* | 36* | 5 | ?
CCc1ccc(S(=O)(=O)c2nnn3c2nc(NCCc2ccccc2)c2sccc23)cc1 | 9 | 4 | -27 | 4 | 0 | . | .
CCOC(=O)c1cc2sccc2n1CC(=O)OC | -2 | -1 | -10 | 0 | -1 | . | .
N#C/C(=C/c1ccc(F)cc1)c1nc(CCN2C(=O)c3ccccc3C2=O)cs1 | 7 | -8 | -18 | 22 | 28 | -1 | 3%
CCOc1ccc(C(=O)/C=C/c2cn(CC(O)CN3CCc4ccccc43)c3ccccc23)cc1 (centres undefined) | 1 | -5 | -20 | 12 | 3 | . | .
COCCCNC(=O)C1CCC(Cn2c(=O)c3sccc3n(C)c2=O)CC1 (centres undefined) | 4 | -5 | 7 | 1 | -1 | . | .
COc1ccccc1C(=O)NC(=O)COC(=O)CN1C(=O)NC2(CCCCC2C)C1=O (centres undefined) | 4 | 0 | 8 | 1 | 0 | . | .
CCc1ccc2nc(/N=C(\N)NC(=O)c3ccccc3)nc(C)c2c1 | 45* | -9 | -19 | 6 | 0 | 9 | 8%
COc1ccccc1-n1nnnc1SCC(=O)Nc1ccccc1 | 56* | -2 | 2 | 6 | 0 | -4 | 2%
CCn1c(=O)c2sccc2n2c(CCCC(=O)Nc3ccc(Oc4ccccc4)cc3)nnc12 | 8 | 0 | -3 | 4 | 0 | . | .
COc1ccc2[nH]c3nc(SCC(=O)Nc4cccc(NC(C)=O)c4)nnc3c2c1 | -1 | -5 | 5 | 0 | 2 | . | .
CC(=O)Nc1cc2c(nc1C)nc(C)n2Cc1ccc(Br)cc1 | 46* | 2 | -1 | 4 | 1 | -2 | -1%
CCOC(=O)C1CCCN(c2nc3ccccc3nc2C(C#N)C(=O)OC(C)C)C1 (centres undefined) | -7 | -4 | 7 | 4 | 42* | 1 | ?
Cc1ccccc1-c1noc(CSc2nnc(-c3ccncc3)n2-c2ccc(F)cc2)n1 | -3 | -5 | -5 | 1 | 0 | . | .
O=C(CCNS(=O)(=O)c1ccc2c(c1)CCN2C(=O)C1CC1)Nc1ccc(OC(F)(F)F)cc1 | -2 | -6 | 1 | 1 | 0 | . | .
COc1ccc(OCC(=O)Nc2nc3ccc(NC(C)=O)cc3s2)cc1 | 4 | 3 | 7 | 0 | 0 | . | .
CC(SCc1ccccc1)C(=O)Nc1ccccc1F (centres undefined) | 56* | -5 | -1 | 3 | 0 | 1 | 0%
COc1ccc(CCNc2oc(-c3ccccc3OC)nc2C#N)cc1OC | 43* | 4 | 13 | 3 | 1 | ? | 0%
CN(C)c1ccc(/C=N/NC(=O)Cn2nnc3ccccc32)cc1 | 2 | 0 | 7 | 1 | 29 | ? | 1%
CCOC(=O)c1c(NC(=O)COC)sc(C(C)=O)c1C | 0 | -3 | 1 | 2 | 33* | 13 | -1%
